# In the supplement of paper PMC3334620:
# The full ranking holds about 33,000 sequences; the median of “E-score (-0.5 to 0.5)” is about -0.021, and the highest 2% start at about 0.32. This is one part of a sample in which the highest values are shown more often than they occur.
# Molecular target: T1, Zap1 (UniProt P47043)
# T1 sequence: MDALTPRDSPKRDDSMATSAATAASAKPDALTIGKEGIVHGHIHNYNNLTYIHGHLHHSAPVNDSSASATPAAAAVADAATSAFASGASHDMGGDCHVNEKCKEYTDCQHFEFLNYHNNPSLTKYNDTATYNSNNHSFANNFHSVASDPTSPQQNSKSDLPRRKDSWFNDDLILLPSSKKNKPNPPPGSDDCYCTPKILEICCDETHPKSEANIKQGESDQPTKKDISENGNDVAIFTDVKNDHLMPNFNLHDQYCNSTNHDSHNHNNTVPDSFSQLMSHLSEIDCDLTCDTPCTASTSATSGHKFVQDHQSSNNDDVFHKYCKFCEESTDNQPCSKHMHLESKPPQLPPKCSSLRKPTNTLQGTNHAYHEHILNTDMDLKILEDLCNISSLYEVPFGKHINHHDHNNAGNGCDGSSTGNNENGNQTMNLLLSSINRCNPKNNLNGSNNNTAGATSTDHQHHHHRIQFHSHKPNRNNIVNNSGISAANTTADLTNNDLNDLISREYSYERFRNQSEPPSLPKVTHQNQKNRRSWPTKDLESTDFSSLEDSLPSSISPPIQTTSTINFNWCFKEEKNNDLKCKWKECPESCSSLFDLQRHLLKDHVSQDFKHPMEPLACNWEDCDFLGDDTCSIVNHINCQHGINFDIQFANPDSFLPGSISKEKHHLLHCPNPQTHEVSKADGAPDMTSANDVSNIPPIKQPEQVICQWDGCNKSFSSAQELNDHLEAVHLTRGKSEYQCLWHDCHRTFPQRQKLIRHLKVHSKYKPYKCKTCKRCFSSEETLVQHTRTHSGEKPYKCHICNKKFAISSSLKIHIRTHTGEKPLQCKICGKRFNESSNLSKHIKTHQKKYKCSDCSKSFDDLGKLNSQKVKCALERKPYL
# Assay: PBM E-score (8-mer binding enrichment) (E-score (-0.5 to 0.5)); higher = stronger / more preferred TF binding
# Conditions: protein concentration: 200 nM; construct: GST-full length
# Method in brief: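 Detection of bound protein used fluorescent anti-GST, with scans normalised by masliner. The proteins were GST-tagged yeast transcription factors applied at about 100-200 nM to universal all-10-mer Agilent arrays made double-stranded by primer extension. Each ungapped eight-base word, pooled with its reverse complement, was scored with an E-score from the Universal PBM Analysis Suite.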
row,Sequence,PBM E-score
1,AACCTTAC,0.318
2,ACGCATTA,0.12
3,CTGACCCA,-0.11
4,GCCACACA,-0.0586
5,AAACCCTC,0.175
6,GTGTTAAA,0.0467
7,ATGGGGTA,0.326
8,CTGGGTTC,0.0979
9,AACTTGCT,-0.17
10,AGCCTTAA,-0.0565
11,ACCGTAAT,0.0558
12,ACATCCAA,-0.00617
13,GAGGGTCC,0.134
14,AACCCCCT,-0.187
15,AGTGTCGA,0.127
16,GATCATTA,0.0548
17,AGGGTATA,0.407
18,GCCTACTA,-0.0183
19,AGCCTTGC,-0.257
20,CGAATCGA,0.00445
21,ACAACCAG,0.23
22,ACCTTTTC,0.254
23,CCTGCTCG,-0.0742
24,TCGGGTCA,0.233
25,ATTGCCTG,-0.0833

row,Sequence,PBM E-score
1,CAATTGAC,-0.0961
2,AAGCACTC,-0.146
3,AGCACTAC,-0.0779
4,GCCGGTCA,0.0353
5,CACCCTTC,0.135
6,CGGGTTTA,0.205
7,AGACAATA,0.0476
8,AGCCACAA,0.153
9,GAGGTAAC,0.365
10,GCATCCAA,-0.203
11,GACTGAAC,-0.199
12,CCACAGCC,-0.17
13,TCCCTGCA,0.0185
14,CCGGTTAG,0.159
15,GCCCTCTA,-0.245
16,AGTAACCC,0.443
17,ACCCTCGA,0.143
18,TAACCACA,0.417
19,CAGATTAC,0.0563
20,TATGTGGA,-0.0214
21,GGTGACCA,0.283
22,AGCAATGG,-0.133
23,AATCAGCA,-0.0933
24,AACCTAAT,0.204
25,GAAGGGTC,0.211

row,Sequence,PBM E-score
1,ACAATACC,0.252
2,GAGTGACC,0.239
3,CGAGTAAG,0.119
4,AGGGACTA,-0.104
5,ATAACCCA,0.472
6,GGGGTAAA,0.269
7,CAACCTTC,0.313
8,TACAACCA,0.319
9,CACCTCGA,0.215
10,CACGGGTA,0.237
11,AGCAACAG,-0.195
12,TAGGGTCA,0.408
13,CATTAACG,0.0999
14,ACAAAGGT,0.352
15,CACCGGTA,0.188
16,ATGACCCG,0.269
17,CTACCCGC,0.244
18,AAACGTAG,-0.0378
19,AGTAACCG,0.355
20,AACCTACA,0.264
21,AGGTAACC,0.441
22,ACATTCAG,-0.0921
23,CCCCTAAG,0.158
24,ACAAAGAA,0.178
25,GCTTAACC,0.327

row,Sequence,PBM E-score
1,CGTGGAGA,-0.239
2,CAGCGACA,-0.0507
3,GTTGGTTA,0.316
4,CGCCTCAA,-0.107
5,AAACCAAA,0.254
6,GTAGGTTA,0.39
7,ACATAACC,0.454
8,CAGGTTGG,0.0671
9,GCTTACCA,0.0792
10,ATATATAA,0.249
11,GAGGTTGC,0.238
12,TCCCTTAA,0.0619
13,CTAGGGAA,-0.037
14,AACCTCGC,0.295
15,AGGCCCAA,-0.0071
16,ATGGTTAC,0.471
17,ACAGGGTG,0.199
18,AGAGGTCG,0.304
19,GCCAGGGA,-0.174
20,AGATCGCA,-0.127
21,AAACCCAA,0.312
22,AGTACCAT,0.127
23,ACAGGTCG,0.0832
24,CGTAACTA,0.0577
25,GGCGGTTA,0.324

row,Sequence,PBM E-score
1,ATATCTCC,-0.149
2,GCGGTCAC,0.313
3,CGCCTACG,-0.23
4,CAGGTACG,0.0402
5,ACCCTAGG,0.428
6,ACCATAAA,0.384
7,ACCCTATA,0.354
8,AGGTACGA,-0.0106
9,GCGCTATA,-0.105
10,ACAGGGTA,0.366
11,CGCGTCGC,-0.204
12,AGGTCGTG,0.353
13,GTCGATGA,-0.149
14,GACTGTAC,-0.147
15,CGTCGAGC,-0.244
16,GCAGGGTA,0.373
17,ATAACCAC,0.46
18,CCAAAAAG,0.248
19,ATAACCTA,0.458
20,GAGCAACC,0.0661
21,CAAAGGTG,0.0139
22,CCCATAAG,0.236
23,AGATAGCG,-0.163
24,GAACCCTA,0.272
25,AACCTCGT,0.322

row,Sequence,PBM E-score
1,CCAGCACA,-0.00996
2,CAGCAGAA,-0.0338
3,AAGGTTCG,-0.0644
4,GTTATAAA,0.279
5,CGTAGTTC,-0.125
6,AAACCCCT,0.188
7,GGTTAACC,0.427
8,GACCTCTC,0.203
9,CCGGTTAC,0.398
10,AACTACCA,0.179
11,CGGGTTTC,0.289
12,CTAGGTTC,0.0156
13,ACCCTGGA,0.161
14,AGAAGCCA,-0.0472
15,TCCATAAA,0.061
16,GGGTAAAA,0.306
17,AAAAGGTA,0.405
18,AACCCTGG,0.392
19,AACCTTTA,0.398
20,GAAAAGAC,0.0296
21,GCCCTAAC,0.111
22,ACAACCGT,0.0867
23,AGCCTTTA,0.132
24,AGGTCACA,0.359
25,TATTATGA,0.00643

row,Sequence,PBM E-score
1,ACGATGGG,-0.169
2,CCCCCGGG,0.167
3,AACCCCCA,-0.0716
4,ATCGTGCG,0.158
5,CTGACCTC,0.194
6,GGAGACGA,-0.032
7,GAAAGGTA,0.363
8,TCTGAGAA,-0.0814
9,CAAGATGC,-0.0715
10,ATGACCGC,0.302
11,ATGGGGGG,-0.045
12,ATACCAAA,0.153
13,GTTAACCA,0.338
14,AAAGGGGA,-0.127
15,ACATGCCG,-0.241
16,GACCTTCA,0.0992
17,ACTAGAGG,-0.0174
18,TAACCCGA,0.345
19,AAACTTGG,0.124
20,ACGTAAGC,-0.186
21,ACGGCTCC,-0.198
22,ACGTCACC,0.0378
